KB-3-1 tox: qHTS assay for MDR1-selective chemotherapeutics: Primary screen using the parental adenocarcinoma cell KB-3-1. 400,000 compounds, 1.4% hits. AID 1347075, 2019. KB-3-1 viability, CellTiter-Glo ATP luminescence, 72 h. Potency, µM (doses to about 46.1 µM), actives largely listed as cytotoxic; further: nearly all actives have a fitted effect of over 60% in size
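Cells are dispensed, compounds pinned in, plates held at 37 °C for 72 h, then CellTiter-Glo is added and luminescence read after 10 minutes. Cell line: parental KB-3-1 in phenol-red-free DMEM, 10% FBS.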
KB-V1 MDR tox: qHTS assay for MDR1-selective chemotherapeutics: Primary screen using the drug-selected MDR subline cells KB-V1; 400,000 compounds, 3.4% hits; KB-V1 MDR cells viability, CellTiter-Glo, 72 h; AID 1347076, 2019; Potency, µM (doses to about 46.1 µM), most hits filed as cytotoxic; further: nearly all actives have a fitted effect of over 60% in size
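Potencies derive from concentration-effect curves fitted to normalized luminescence (CellTiter-Glo) of KB-V1 cells treated for 72 h at 37 degrees C in phenol-red-free DMEM containing 10% FBS.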
HT1080 IDH1KD tx: qHTS for induction of synthetic lethality in tumor cells producing 2HG: qHTS for the HT-1080-IDH1KD cell line; HT-1080 IDH1 knockdown viability, ATP luminescence, 48 h; 360,000 compounds, 2% hits; AID 686971, 2013; Potency, µM (doses to about 46.1 µM), most hits filed as cytotoxic
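HT-1080-IDH1KD cells (IDH1 knocked down), 750/well in RPMI with 5% FBS, treated with compound 48 h at 37 degrees C. Viability by CellTiter-Glo luminescence, normalised to DMSO and no-cell wells; concentration-response curves classed.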
HT1080-NT tox: qHTS for induction of synthetic lethality in tumor cells producing 2HG: qHTS for the HT-1080-NT fibrosarcoma cell line; HT-1080-NT fibrosarcoma viability, CellTiter-Glo ATP luminescence, 48 h; Potency, µM (top dose mostly 46.1 µM), actives largely listed as cytotoxic; 360,000 compounds, 1.6% hits; AID 686970, 2013;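 further: NT is the 2HG producing partner of a matched IDH1 knockdown line; nearly all actives have a fitted effect of over 55% in size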
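Luminescent CellTiter-Glo readout after 48 hours of compound exposure at 37 degrees C defined viability of HT-1080-NT cells. Activity was normalized to DMSO wells and cell-free media wells; concentration-response curves were fitted and assigned curve classes.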
MCF10A rereplic: A quantitative high throughput screen for small molecules that induce DNA re-replication in MCF 10a normal breast cells; MCF 10A DNA re-replication, Hoechst nuclear intensity, 48 h; Potency, µM (doses to about 46.1 µM), usual class: activators; 350,000 compounds, 2.9% hits; AID 624296, 2012; further: nearly all actives have a fitted effect of over 50% in size
SW480 rereplic: A quantitative high throughput screen for small molecules that induce DNA re-replication in SW480 colon adenocarcinoma cells | SW480 DNA re-replication, Hoechst DNA content imaging, 48 h | Potency, µM (highest dose often 46.1 µM), actives largely listed as activators | 340,000 compounds, 1.8% hits | AID 624297, 2012; further: nearly all actives have a fitted effect of over 55% in size
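Hoechst fluorescence of nuclei (405 nm excitation, 500-530 nm emission) measured by plate-scanning imager after 48 hr compound exposure at 37 C; re-replication scored as increased number of nuclei with elevated intensity.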
Numbers stand for hits; n = inactive; u = inconclusive; x = no result shown; [ ] = remark or other dose. Hits are enriched below; roughly 8% of the tested compounds scored in any of these assays. The call rests on the fitted dose curve; in most records, active means well fitted curve in the direction sought with a large enough effect; inconclusive means small, poorly fitted or top-dose-only effect, or another doubt; inactive means no such curve, though single readings can be large; an effect the other way counts as inactive or inconclusive.

SMILES	KB-3-1 tox	KB-V1 MDR tox	HT1080 IDH1KD tx	HT1080-NT tox	MCF10A rereplic	SW480 rereplic
CCn1c(=O)sc2cc(NC(=O)c3cccc(OC)c3)ccc21	n	n	x	x	x	x
Cc1ccc(C2=NNC(=Nc3ccc(F)cc3)SC2)cc1	n	u	u	u	n	n
CCOC(=O)c1c(C)oc2ncnc(Nc3cc(C)cc(C)c3)c12	n	n	x	x	x	x
Cc1ccc(S(=O)(=O)N/N=C/c2ccc(O)c(O)c2)cc1[N+](=O)[O-]	n	u	n	n	n	21µM
Cc1cc(NS(=O)(=O)c2ccc(NC(=S)NC(=O)c3ccc(C(C)(C)C)cc3)cc2)no1	n	23µM	n	n	n	n
O=S(=O)(c1ccccc1)c1nc(-c2ccc(F)cc2)oc1NCC1CCCO1 (stereo not given)	n	3.66µM	n	n	n	n
COc1ccc(-c2cc(C3CCN(Cc4cccc(C(F)(F)F)c4)CC3)[nH]n2)cc1	u	u	u	16µM	u	u
COc1ccc(CCC(=O)Nc2cc(S(=O)(=O)N3CCOCC3)ccc2OC(C)C)cc1	n	n	n	n[9.24 µM]	n	n
O=[N+]([O-])c1ccc(CSc2nnc(SCc3ccccc3)s2)cc1	n	n	n	n	6.51µM	n
C=CCN(c1ccc(C(=O)Nc2ccc(C)c(C)c2)cc1)S(C)(=O)=O	n	21µM	n	n	n	n
CC(=O)C1=C(C)NC(SCC(=O)c2ccc(Cl)c(Cl)c2)=C(C#N)C1c1ccco1 (stereo not given)	n	u	n	n	n	12µM
CCCc1cc(=O)[nH]c(Nc2cc(C)ccc2OC)n1	n	n	x	x	x	x
CC/C(=N\NC(=O)c1ccc(CN(C)S(=O)(=O)c2ccc(C)cc2)cc1)c1ccc(OC(F)F)cc1	u	15µM	n	n	n	u
CCOC(=O)c1sc(-c2ccc(C(F)(F)F)cc2)nc1O	n	n	n	n	16µM	16µM
O=C(NC(=S)NCc1ccccc1)c1ccc2c(c1)OCO2	n	n	n	n	n	n
COc1ccc(/C=C/c2cnc3ccccc3n2)cc1OC	n	n	x	x	x	x
CN(Cc1ccccc1)Cc1c(O)ccc2ccccc12	n	n	n	n	n	n
CCCCN1CC[C@H]2C=CC[C@@H](C(=O)NC3CCCCC3)[C@H]2C1=O	n	u	x	x	x	x
Cc1cccc(C)c1NC(=O)C(c1cc2ccccc2o1)N1CCC(c2ccccc2)CC1 (stereo not given)	u	20.6µM	n	n	x	x
CS(=O)(=O)c1nc(-c2ccc(F)cc2)cc(C(F)(F)F)n1	u	u	8.2µM	21µM	3.7µM	u
CCNC(=O)NC(=O)CSc1ccc(S(=O)(=O)N(C)C2CCCCC2)cn1	n	21µM	n	n	n	n
O=c1c2cnn(-c3ccc(F)cc3)c2ncn1Cc1cccc(Cl)c1	n	n	x	x	x	x
O=C(Nc1ccccc1N1CCCC1)c1ccc(Cl)c(S(=O)(=O)N2CCOCC2)c1	n	14.6µM	n	n	u	n
CCn1c2ccccc2c2cc(/C=N/O)ccc21	n	11.6µM	n	n	n	4.11µM
O=c1cc(-c2ccccc2)oc2cccc(O)c12	n	n	n	n	n	n
COc1ccccc1NC(=O)C1CCCCN1S(=O)(=O)c1ccc(F)cc1 (stereo not given)	n	5.2µM	n	n	n	n
Cc1cc2c(cc1C)N[C@]1(C[C@H]3CCC(=O)N4CC[C@@H](C1)[C@@H]34)C(=Nc1ccccc1C)N2	n	n	x	x	x	x

From PubChem BioAssay
